# Compound activity: PubChem BioAssay, National Center for Advancing Translational Sciences (NCATS)
# TRHR enhancer-1 – allosteric enhancers of human TRH receptor. enhancement, % at 2 µM. 0.66% of 360,000 active. TRHR cells, fluo-8 calcium fluorescence, EC20 TRH enhancement; in the data active means enhancement above about 30%; further: 0% is about no effect
# Target sequence (P34981 whole entry, looked up): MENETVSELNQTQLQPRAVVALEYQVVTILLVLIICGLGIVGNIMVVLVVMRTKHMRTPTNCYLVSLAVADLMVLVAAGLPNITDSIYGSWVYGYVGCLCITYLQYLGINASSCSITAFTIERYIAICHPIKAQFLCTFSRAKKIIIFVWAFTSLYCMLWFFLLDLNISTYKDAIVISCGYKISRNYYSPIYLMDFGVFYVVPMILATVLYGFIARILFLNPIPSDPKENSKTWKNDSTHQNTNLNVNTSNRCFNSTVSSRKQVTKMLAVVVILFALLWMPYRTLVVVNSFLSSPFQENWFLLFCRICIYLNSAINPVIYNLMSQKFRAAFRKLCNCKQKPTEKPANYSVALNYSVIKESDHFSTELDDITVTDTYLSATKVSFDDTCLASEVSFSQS
#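 Enhancer read-out: after compound pinning and an initial kinetic agonist-mode read, an EC20 of TRH (10 nM final) was injected and fluo-8 calcium signal (Ex 480/Em 530) followed at 1 s/cycle for 100 cycles in TRHR-expressing cells.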
# TRHR agonist-1 – TRH receptor (human) agonism; P34981; TRHR cells, calcium flux fluo-8, FDSS agonist mode; activation, % at 2 µM; 0.18% of 360,000 active; AID 493084; in the data active means activation above about 30%; further: 0% is about no effect
#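 TRHR-expressing cells loaded with fluo-8 calcium dye; 23 nL library compound pin-transferred, kinetic FDSS fluorescence (Ex 480/Em 530) recorded about 180 s for agonist-induced calcium release, before a 10 nM TRH EC20 addition for potentiator mode.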
# TRPML1 agonist – activates the human TRPML1 channel | Q9GZU1 | TRPML1-expressing cells, Ca2+ dye fluorescence, FDSS | activation, % (no concentration beside the values) | 0.12% of 410,000 active; in the data active means activation above about 50%; inconclusive means mostly about 30% to 49%; further: 0% is about no effect
#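 TRPML1-DL cells, Tet-induced overnight (~16 h, 37 degrees C), loaded 45-90 min at room temperature with Ca8 no-wash calcium dye plus quencher. FDSS fluorescence: 10 s baseline, compound pin-transfer, 110 s agonist read, then EC80 54-4 (4uM final) and 110 s antagonist read.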
# TRPV1 PAM – human TRPV1 potentiation. TRPV1-expressing cells, Fluo-8 calcium influx, capsaicin EC20 potentiation. potentiation, % at 8.33 µM. 0.02% of 320,000 active. Q8NER1; in the data active means potentiation above about 80%; inconclusive means between about 30% and that limit; further: 0% is about no effect
#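 Cells expressing TRPV1 were dye-loaded with Fluo-8 and read kinetically: 10 s baseline, 3 min after compound (agonist portion), then 2 min after EC20 capsaicin (allosteric enhancer portion). Calcium-bound dye fluorescence at 480/520 nm.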
# TRPML1 blocker – human mucolipin-1 channel inhibition; AID 624415; Q9GZU1; activity change, negative = inhibition, % (concentration not given with the values); TRPML1-inducible cells, Ca2+ dye fluorescence, FDSS; hits give low values; inhibition of EC80 agonist-evoked calcium signal; 0.02% of 390,000 active; in the data active means activity change below about -50%; inconclusive means between about -30% and that limit;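 further: stimulus is agonist 54-4 at its EC80 concentration; on the % scale 0 is the no-effect control and ±100 the full control effect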
#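 Calcium fluorescence in TRPML1-DL cells induced overnight with Tet: a 110 s read after compound pin addition, then a 110 s antagonist read after challenge with 54-4 at 4 uM final (EC80).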
# TRPV1 agonist – agonists of human vanilloid receptor 1 (TRPV1); Q8NER1; TRPV1-expressing cells, Fluo-8 calcium influx, agonist mode; activation, % at 8.33 µM; 0.19% of 320,000 active; AID 540275; in the data active means activation above about 80%; inconclusive means between about 30% and that limit; further: 0% is about no effect
#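 TRPV1-expressing cells were cultured overnight at 35.5C and loaded with Fluo-8 calcium dye for 40 to 90 min at room temperature. After a 10 s baseline, compound was added and calcium influx was read kinetically for 3 min (ex 480/em 520 nm).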
# TRHR enhancer-2 – human TRH receptor allosteric enhancement confirmation; shares compounds with TRHR enhancer-1; 970 tested, under 10 active; activity change, negative = inhibition, % at 46.1 µM; AID 493076; TRH receptor cell assay, enhancer confirmation qHTS;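 further: compound effect scored on response to added TRH at EC20 of 10 nM; 0% is about no effect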
# TRHR agonist-2 – human TRH receptor agonism confirmation. shares compounds with TRHR enhancer-1. TRHR-expressing cells, agonist activation read-out. Potency, µM (titrated, usually from 46.1 µM), for the others: at the top dose activation, most hits filed as activators. 8% of 970 active. AID 493078; further: potency means the concentration at half of the fitted maximal effect; 0% is about no effect; nearly all actives have a fitted effect of over 75% in size
# * hit, by the source's call; ? = inconclusive; . = not tested or not shown. In the library only some 0.96% were active in any assay of this set; here they are far more common. Unless noted, the call rests on the fitted dose curve; in most records, active means well fitted curve in the direction sought with a large enough effect; inconclusive means small, poorly fitted or top-dose-only effect, or another doubt; inactive means no such curve, though single readings can be large; an effect the other way counts as inactive or inconclusive.
SMILES,TRHR enhancer-1,TRHR agonist-1,TRPML1 agonist,TRPV1 PAM,TRPML1 blocker,TRPV1 agonist,TRHR enhancer-2,TRHR agonist-2
Cc1ccccc1N1CCN(c2ccc(NC(=O)C3CCCCC3C(=O)O)cc2)CC1 (stereo not given),41.6*,0.9,-0.1,15.8,10.6,-2.8,-2.7,3.7%
Clc1cccc(OCCCCCN2CCOCC2)c1,-10.2,0.7,-0.1,1.7,-2.3,-0.8,.,.
O=C(NCc1ccco1)c1ccc2c(c1)N(Cc1ccccc1)C(=O)CS2=O (stereo not given),0.6,0.5,1.0,14.3,1.0,-0.1,.,.
CCOC(=O)C1=C(CNCCc2ccc(Cl)cc2)NC(=O)NC1c1ccc2c(c1)OCO2 (stereo not given),41.4*,0.4,0.5,.,14.3,.,7.0,?
O=S(=O)(Nc1ccccc1N1CCCC1)c1ccccc1C(F)(F)F,.,.,0.1,.,-7.7,.,.,.
Cc1cc(C)nc(NN2C(=O)/C(=C/c3ccccc3)SC2=S)n1,0.5,0.4,0.0,-5.2,24.5,-2.1,.,.
CCN(CC)C(=O)N1CCN(/[N+]([O-])=N/Oc2ccc([N+](=O)[O-])cc2[N+](=O)[O-])CC1,.,.,2.1,.,21.5,.,.,.
Cc1ccc(NC(=O)c2cc(C(C)(C)C)nn2Cc2ccccc2)cc1,-7.1,-1.2,0.0,5.2,-5.1,?,.,.
CCOC(=O)c1ccc2c(c1)N(CC(=O)N1CCCCC1)C(=O)C(C)(C)O2,-4.8,-0.3,-1.0,-18.7,26.2,16.3,.,.
CCOC(=O)c1[nH]c(C)c(C(=O)N(CC)CC)c1C,52.1*,-0.1,0.8,-13.8,32.8,-0.7,-7.8,0.7%
CCOC(=O)c1cc([N+](=O)[O-])sc1NC(=O)c1ccc(S(=O)(=O)N2CC3(C)CC2CC(C)(C)C3)cc1 (stereo not given),-16.2,36.6*,59.7*,-7.0,?,1.6,-2.3,?
C=CCN(C(=O)CSc1nc2[nH]ncc2c(=O)n1-c1ccccc1OC)c1ccccc1,-5.4,31.5*,1.2,-6.7,-10.4,3.8,-3.2,2.5%
COc1cc(NC(=O)C(OC(=O)CNC(=O)c2ccccc2)c2ccccc2)c(OC)cc1Cl (stereo not given),-0.9,0.2,.,.,.,.,.,.
O=S(=O)(Cc1ccccc1)N1CCN(c2nc(-c3cccs3)nc3ccccc23)CC1,.,.,0.0,.,.,.,.,.
COc1ccc(CNC(=S)NCc2ccc(F)cc2)cc1OC,-1.2,0.1,0.0,-13.0,31.4,?,.,.
O=C(Nc1nnc(CCc2ccccc2)s1)C1CCN(C(=O)c2ccco2)CC1,.,.,-0.5,.,.,.,.,.
N#Cc1nc(Nc2ccc(-c3ccccc3)cc2)nc(NC2CCCC2)n1,0.9,0.8,.,.,.,.,.,.
CC(=O)Nc1ccc(S(=O)(=O)NCCC(=O)OCC(=O)N2CCN(C(=O)c3ccco3)CC2)cc1,46.0*,1.2,-0.3,3.7,-10.7,-1.8,-6.9,-0.8%
COc1ccc([N+](=O)[O-])cc1NC(=O)c1cn(-c2ccc(Cl)cc2)c(=O)c2ccccc12,71.7*,0.3,-0.4,-0.4,4.2,-1.3,?,0.8%
COC(=O)C1=NN(C(=O)c2ccc(Cl)cc2)C(O)(c2ccccc2)C1 (stereo not given),-5.8,46.5*,7.0,3.7,-0.1,10.0,-6.9,18.4µM*
C=CCNC(=O)c1onc(CSc2ccccc2F)c1C(=O)O,5.7,-0.2,-0.8,3.8,-1.2,-0.9,.,.
COc1cccc2c(=O)c3ccoc3n(C)c12,42.2*,-0.8,.,-1.4,.,-5.0,-5.3,2.4%
O=C(NCCc1csc2nc(-c3ccccc3F)nn12)c1ccccc1C(F)(F)F,0.9,-0.4,1.8,.,-11.8,.,.,.
Nc1c(Br)cc(C=O)cc1Br,.,.,-0.8,.,.,.,.,.
CS(=O)(=O)c1ccc(Cl)c(NC(=O)CN2CCCC2c2ccc3c(c2)OCCCO3)c1 (stereo not given),45.7*,-0.5,-1.6,-18.1,4.8,?,-23.5,1.0%
SMILES,TRHR enhancer-1,TRHR agonist-1,TRPML1 agonist,TRPV1 PAM,TRPML1 blocker,TRPV1 agonist,TRHR enhancer-2,TRHR agonist-2
COc1cccc(NS(=O)(=O)c2ccc3c(c2)N(C(C)=O)CCO3)c1,103.9*,0.3,-0.1,0.7,-11.6,1.6,-0.8,-0.6%
N#Cc1nc(Nc2cccc(C(F)(F)F)c2)nc(NC2CCCC2)n1,-2.3,1.0,.,.,.,.,.,.
Cc1ccc(S/C(=N/S(=O)(=O)c2ccc(Cl)cc2)c2ccccc2)cc1,.,.,-0.4,.,.,.,.,.
CCCN1C=CC(=CC=C(C#N)C#N)C=C1,-1.3,41.8*,21.4,-9.7,5.8,?,-1.3,18.4µM*
CC(C)(C)n1ncc2c(=O)n(Cc3cccc(OC(F)(F)F)c3)cnc21,.,.,1.0,.,16.8,.,.,.
O=C(C[n+]1ccccc1)c1ccc(O)c(O)c1,.,.,-0.1,.,.,.,.,.
CCc1nc(Nc2ccncc2)c2oc3ccccc3c2n1,47.0*,0.0,-0.1,3.5,-22.0,-1.8,-5.0,-0.5%
COc1ccccc1N1CCN(C(=O)CSc2nc3ccccc3nc2N2CCC(C)CC2)CC1,53.7*,-0.5,1.1,12.8,-11.3,3.8,-4.3,-0.3%
CC1(C)NC(=O)N(CC(O)Cn2nnc3ccccc32)C1=O (stereo not given),50.5*,0.1,6.1,6.8,20.7,-0.2,-1.4,0.4%
CCn1c2ccccc2c2cc(CNCCCN3CCOCC3)ccc21,42.6*,-0.2,-0.5,1.6,5.8,-1.6,14.3,2.8%
CCCN1C(=O)/C(=C\C=C2/Sc3ccccc3N2CC)SC1=S,2.5,2.8,.,0.4,.,0.7,.,.
CN(C)/C=C/c1onc(-c2c(Cl)cccc2Cl)c1C#N,43.6*,0.0,1.0,-5.7,10.0,18.9,3.8,?
COC(=O)N/N=C/c1ccc(-c2ccccc2Cl)o1,0.1,-0.6,-0.6,-1.1,3.1,4.0,.,.
c1ccc2c(c1)ncn2CCCCOc1ccc2c(c1)CCC2,50.5*,-1.0,4.3,-12.4,6.9,6.2,-7.6,-0.5%
COc1ccccc1/C=N/OCc1cc(C(C)=O)ccc1OC,55.7*,0.3,0.8,13.1,2.3,23.7,-5.1,2.5%
COc1ccc(CNC(=O)CN(C(=O)CCC(=O)Nc2ccccn2)c2cccc(C)c2)cc1,44.1*,-0.4,-0.9,4.3,-5.6,-0.5,7.2,6.3%
Brc1ccc(/C=N/Nc2ccc3ccccc3n2)cc1,50.6*,-0.2,0.0,0.4,-16.0,1.7,3.9,0.6%
CCOc1ccc2oc(C(=O)OCC(=O)N3C(C)CCCC3C)c(C)c2c1 (stereo not given),0.6,-0.1,0.4,-12.5,1.6,5.3,.,.
CN=C(C)c1c(O)c2ccccc2oc1=O,-4.9,0.3,0.5,-14.2,-0.5,7.0,.,.
CC(CCc1ccccc1)NC(=O)Cn1cccc1C(=O)c1ccccc1 (stereo not given),45.8*,-0.9,-1.2,-3.9,8.5,11.1,?,2.7%
